The structures appear in SMILES notation. “And” between values parts separate entries of the source, which are not always exact repeats. Equal values may be shown once. For some of these results: Potency and affinity values are given separately.

Eleven compounds from ChEMBL document CHEMBL3988442, “University of Dundee, Small-Polar-MMV Screening Library” (2021) can be followed below.

Set-up in all cases: scale not given: direction of the effect not stated beside the values
The target in assay [1] is Protein translocase subunit SecA (Escherichia coli (strain K12)) (UniProt P10408). Briefly: Assay to Identify E. coli SecA ATPase Inhibitors. Format: functional. Particulars: 30 µM.
The target of assay [2] is T1, Ubiquitin-activating enzyme e1, putative (Leishmania donovani (strain BPK282A1)) (UniProt E9BSI1).
T1 sequence (whole entry): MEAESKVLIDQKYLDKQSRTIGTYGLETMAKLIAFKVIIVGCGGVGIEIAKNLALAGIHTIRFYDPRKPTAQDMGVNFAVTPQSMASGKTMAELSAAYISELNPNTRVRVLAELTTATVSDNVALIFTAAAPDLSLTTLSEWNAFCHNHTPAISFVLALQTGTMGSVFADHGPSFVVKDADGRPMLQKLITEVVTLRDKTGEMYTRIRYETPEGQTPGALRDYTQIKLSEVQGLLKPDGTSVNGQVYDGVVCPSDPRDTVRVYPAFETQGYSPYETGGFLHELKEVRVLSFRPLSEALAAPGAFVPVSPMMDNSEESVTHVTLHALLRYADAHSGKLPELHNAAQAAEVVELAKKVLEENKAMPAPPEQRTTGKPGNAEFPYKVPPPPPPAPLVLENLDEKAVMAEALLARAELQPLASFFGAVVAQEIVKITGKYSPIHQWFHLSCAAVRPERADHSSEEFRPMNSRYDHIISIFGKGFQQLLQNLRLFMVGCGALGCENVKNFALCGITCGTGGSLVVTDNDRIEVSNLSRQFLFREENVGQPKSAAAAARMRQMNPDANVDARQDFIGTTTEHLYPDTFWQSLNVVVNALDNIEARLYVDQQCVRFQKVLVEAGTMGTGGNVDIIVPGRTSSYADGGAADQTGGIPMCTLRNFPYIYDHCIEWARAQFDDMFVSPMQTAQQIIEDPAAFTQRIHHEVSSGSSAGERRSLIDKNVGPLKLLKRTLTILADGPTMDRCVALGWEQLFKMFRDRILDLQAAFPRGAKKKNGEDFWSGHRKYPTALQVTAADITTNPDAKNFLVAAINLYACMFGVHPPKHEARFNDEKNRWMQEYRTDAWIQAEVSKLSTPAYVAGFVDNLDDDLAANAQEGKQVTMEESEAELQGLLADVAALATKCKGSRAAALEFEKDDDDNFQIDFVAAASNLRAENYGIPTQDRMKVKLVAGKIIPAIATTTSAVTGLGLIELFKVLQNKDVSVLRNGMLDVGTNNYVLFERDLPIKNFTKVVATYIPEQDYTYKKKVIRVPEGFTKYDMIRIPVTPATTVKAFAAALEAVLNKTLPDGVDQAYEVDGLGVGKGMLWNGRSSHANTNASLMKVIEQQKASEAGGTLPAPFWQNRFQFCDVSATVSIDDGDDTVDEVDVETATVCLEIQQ
Briefly: Leishmania donovani Ubiquitin Activating Enzyme (LdE1). Format: functional. To be noted: 30 µM.

Assay [3] concerns the target AMP-activated protein kinase, AMPK (Homo sapiens) (UniProt P54646+O43741+P54619+Q9UGJ0+Q9Y478+Q13131+Q9UGI9). Briefly: AMP-dependent Kinase enzyme assay. An in vitro enzyme assay that detects ADP turnover that is directly proportional to AMPK activity. This uses naive AMPK that is activated during the assay with MK-8722. Format: functional. Particulars: 30 µM.
Assay [4] has as its target Sialic acid-binding Ig-like lectin 9 (Homo sapiens) (UniProt Q9Y336). Briefly: Hs-Siglec9 ALPHAscreen SOP 20170721. Particulars: 10 µM. A general note: Bead proximity is the source of the signal in Alpha formats.
The next assay deals with Trypanosoma cruzi. Briefly: Trypanosoma cruzi phosphomannomutase and mannose-1-phosphate guanylyltransferase assay. Format: functional. Particulars: 10 µM.
For assay [5], the target named is T2, Arginase-2, mitochondrial (Homo sapiens) (UniProt P78540).
T2 sequence (whole entry): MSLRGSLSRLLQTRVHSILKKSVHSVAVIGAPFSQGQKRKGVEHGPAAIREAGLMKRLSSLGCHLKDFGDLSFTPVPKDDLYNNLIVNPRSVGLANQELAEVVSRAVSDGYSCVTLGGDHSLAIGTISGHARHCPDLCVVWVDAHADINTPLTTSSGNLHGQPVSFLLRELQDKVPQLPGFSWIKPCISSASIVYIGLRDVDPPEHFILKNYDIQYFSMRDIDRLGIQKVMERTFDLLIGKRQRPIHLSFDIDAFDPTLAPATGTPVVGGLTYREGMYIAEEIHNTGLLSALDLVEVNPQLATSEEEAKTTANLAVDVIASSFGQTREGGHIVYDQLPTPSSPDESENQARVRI
The assay is described as follows: in vitro enzyme assay to detect the production of urea directly proportional to the activity of Arginase II. Also: in the data most compounds retested in dose-response had high values. Format: functional. To be noted: 33.3 µM.

For assay [6], the target named is T3, Proteasome subunit beta (Trypanosoma cruzi) (UniProt O96673).
T3 sequence (whole entry): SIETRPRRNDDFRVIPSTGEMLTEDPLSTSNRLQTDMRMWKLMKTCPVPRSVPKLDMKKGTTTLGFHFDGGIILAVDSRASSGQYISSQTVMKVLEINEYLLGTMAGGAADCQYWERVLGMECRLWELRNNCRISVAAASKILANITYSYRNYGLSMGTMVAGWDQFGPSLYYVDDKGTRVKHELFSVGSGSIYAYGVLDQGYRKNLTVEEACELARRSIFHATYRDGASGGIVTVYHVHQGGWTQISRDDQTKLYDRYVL
Briefly: Trypanosoma cruzi proteasome chymotrypsin-like activity (TcProtChymo) assay. Also: in the data most compounds retested in dose-response had high values. Format: functional. Particulars: 9.37 µM.

For another assay, the species on record is Homo sapiens. Briefly: To identify inhibition of the IFN signalling (Jak-Stat) pathway via expression of an eGFP reporter gene under the control of an IFN-stimulated response element (ISRE) containing MxA promoter. Format: functional. Particulars: 30 µM.
Assay [7] concerns the target T4, Tyrosyl-tRNA synthetase, putative (Trypanosoma cruzi (strain CL Brener)) (UniProt Q4DSP6).
T4 sequence (whole entry): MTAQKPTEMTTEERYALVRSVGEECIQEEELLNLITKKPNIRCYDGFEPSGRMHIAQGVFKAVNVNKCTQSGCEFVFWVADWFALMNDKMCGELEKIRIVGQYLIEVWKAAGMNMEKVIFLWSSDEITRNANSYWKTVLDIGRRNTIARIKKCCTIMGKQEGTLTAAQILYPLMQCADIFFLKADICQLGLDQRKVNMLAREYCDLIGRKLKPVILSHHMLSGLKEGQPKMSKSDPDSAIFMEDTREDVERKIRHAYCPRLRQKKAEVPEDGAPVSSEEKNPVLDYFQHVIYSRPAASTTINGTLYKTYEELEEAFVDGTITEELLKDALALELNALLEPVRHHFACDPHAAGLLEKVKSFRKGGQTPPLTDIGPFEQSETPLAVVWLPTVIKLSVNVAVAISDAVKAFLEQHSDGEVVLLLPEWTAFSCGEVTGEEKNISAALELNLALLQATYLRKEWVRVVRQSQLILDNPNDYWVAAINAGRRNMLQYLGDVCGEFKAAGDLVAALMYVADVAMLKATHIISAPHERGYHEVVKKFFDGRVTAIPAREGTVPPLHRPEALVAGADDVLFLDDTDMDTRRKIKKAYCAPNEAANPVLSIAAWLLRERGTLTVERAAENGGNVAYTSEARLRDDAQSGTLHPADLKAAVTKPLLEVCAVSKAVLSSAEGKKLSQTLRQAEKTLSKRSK
The assay is described as follows: Trypanosoma cruzi tyrosyl tRNA synthetase (TcYRS) _High Tyrosine SOP. Also: in the data most compounds retested in dose-response had high values. To be noted: 30 µM. Format: functional.

Assay [8] addresses T4, Tyrosyl-tRNA synthetase, putative (Trypanosoma cruzi (strain CL Brener)). Briefly: Trypanosoma cruzi tyrosyl tRNA synthetase (TcYRS) SOP. To be noted: 30 µM. The format is functional.
Assay [9] deals with Chromo domain-containing protein 1 (Saccharomyces cerevisiae (strain ATCC 204508 / S288c) (Baker's yeast)) (UniProt P32657). The assay is described as follows: ScCHD-1 Enzyme Inhibition Assay. Also: in the data most compounds retested in dose-response had high values. Particulars: 30 µM. Format: functional.
In the next assay the test system is N/A. Briefly: Trypanosoma cruzi proteasome luciferase counter-screen. The format is functional. Particulars: 9.37 µM. (A counterscreen serves to expose hits that act by an unwanted route or on another target.)

Chain of Protein translocase subunit SecA (Escherichia coli (strain K12)) (P10408 whole entry): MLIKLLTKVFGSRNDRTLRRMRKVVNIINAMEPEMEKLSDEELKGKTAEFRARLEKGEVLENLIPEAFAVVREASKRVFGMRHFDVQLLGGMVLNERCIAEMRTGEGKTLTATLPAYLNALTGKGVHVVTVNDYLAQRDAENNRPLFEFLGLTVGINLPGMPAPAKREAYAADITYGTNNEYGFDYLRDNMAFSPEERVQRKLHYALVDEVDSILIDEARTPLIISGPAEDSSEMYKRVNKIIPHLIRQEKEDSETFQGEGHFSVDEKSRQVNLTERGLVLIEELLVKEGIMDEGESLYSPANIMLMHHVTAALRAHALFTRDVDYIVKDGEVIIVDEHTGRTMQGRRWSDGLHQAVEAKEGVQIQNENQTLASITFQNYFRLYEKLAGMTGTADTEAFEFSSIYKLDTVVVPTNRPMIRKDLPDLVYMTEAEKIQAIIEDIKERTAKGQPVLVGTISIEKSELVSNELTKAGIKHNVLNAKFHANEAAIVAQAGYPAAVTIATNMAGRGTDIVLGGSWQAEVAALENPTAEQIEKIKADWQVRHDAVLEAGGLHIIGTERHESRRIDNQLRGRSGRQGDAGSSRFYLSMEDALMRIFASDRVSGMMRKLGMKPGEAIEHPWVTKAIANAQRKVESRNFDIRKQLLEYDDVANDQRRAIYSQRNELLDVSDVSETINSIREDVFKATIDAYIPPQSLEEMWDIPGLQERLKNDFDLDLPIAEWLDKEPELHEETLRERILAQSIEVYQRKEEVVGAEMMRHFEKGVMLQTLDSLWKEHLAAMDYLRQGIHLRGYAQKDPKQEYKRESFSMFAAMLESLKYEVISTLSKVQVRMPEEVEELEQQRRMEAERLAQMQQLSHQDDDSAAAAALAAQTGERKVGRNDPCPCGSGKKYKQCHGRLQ
Chain of Chromo domain-containing protein 1 (Saccharomyces cerevisiae (strain ATCC 204508 / S288c) (Baker's yeast)) (P32657 whole entry, the tested form may be a part): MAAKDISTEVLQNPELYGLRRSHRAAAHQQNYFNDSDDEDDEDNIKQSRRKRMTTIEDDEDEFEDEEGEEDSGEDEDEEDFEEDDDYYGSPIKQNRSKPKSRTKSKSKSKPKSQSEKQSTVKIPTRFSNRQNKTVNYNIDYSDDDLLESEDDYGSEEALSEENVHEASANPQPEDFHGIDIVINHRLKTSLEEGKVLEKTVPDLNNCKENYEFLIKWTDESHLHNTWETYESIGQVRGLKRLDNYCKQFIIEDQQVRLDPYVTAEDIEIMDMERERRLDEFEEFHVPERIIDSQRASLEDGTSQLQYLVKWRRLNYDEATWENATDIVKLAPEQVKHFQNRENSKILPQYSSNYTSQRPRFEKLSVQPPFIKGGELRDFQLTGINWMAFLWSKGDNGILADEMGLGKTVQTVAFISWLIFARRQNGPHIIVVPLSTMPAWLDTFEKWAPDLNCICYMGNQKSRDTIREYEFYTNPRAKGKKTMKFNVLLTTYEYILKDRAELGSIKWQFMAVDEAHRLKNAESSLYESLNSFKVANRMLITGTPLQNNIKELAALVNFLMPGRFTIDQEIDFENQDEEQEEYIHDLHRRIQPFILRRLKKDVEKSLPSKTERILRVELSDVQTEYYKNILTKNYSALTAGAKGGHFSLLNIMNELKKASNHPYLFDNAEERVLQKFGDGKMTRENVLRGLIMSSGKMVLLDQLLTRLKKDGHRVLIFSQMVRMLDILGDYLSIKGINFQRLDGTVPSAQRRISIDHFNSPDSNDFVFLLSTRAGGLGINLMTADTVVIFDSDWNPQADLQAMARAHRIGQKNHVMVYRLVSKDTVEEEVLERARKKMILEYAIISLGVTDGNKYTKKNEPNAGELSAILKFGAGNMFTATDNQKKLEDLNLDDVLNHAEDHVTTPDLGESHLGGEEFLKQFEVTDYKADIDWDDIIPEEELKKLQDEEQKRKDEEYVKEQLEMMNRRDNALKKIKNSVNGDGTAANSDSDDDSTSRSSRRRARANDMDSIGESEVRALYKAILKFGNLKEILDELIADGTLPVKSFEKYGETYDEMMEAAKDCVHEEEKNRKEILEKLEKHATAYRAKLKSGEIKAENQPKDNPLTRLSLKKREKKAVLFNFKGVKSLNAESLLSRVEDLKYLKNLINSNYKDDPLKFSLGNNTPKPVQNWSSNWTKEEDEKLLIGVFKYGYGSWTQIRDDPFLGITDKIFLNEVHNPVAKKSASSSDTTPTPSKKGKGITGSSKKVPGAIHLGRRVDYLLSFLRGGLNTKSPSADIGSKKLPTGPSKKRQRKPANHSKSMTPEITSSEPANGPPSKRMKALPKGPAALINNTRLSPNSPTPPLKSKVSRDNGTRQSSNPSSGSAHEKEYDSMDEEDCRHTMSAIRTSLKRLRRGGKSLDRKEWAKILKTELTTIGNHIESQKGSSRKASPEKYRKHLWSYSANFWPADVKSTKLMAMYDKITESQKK
Chain of Sialic acid-binding Ig-like lectin 9 (Homo sapiens) (Q9Y336 whole entry): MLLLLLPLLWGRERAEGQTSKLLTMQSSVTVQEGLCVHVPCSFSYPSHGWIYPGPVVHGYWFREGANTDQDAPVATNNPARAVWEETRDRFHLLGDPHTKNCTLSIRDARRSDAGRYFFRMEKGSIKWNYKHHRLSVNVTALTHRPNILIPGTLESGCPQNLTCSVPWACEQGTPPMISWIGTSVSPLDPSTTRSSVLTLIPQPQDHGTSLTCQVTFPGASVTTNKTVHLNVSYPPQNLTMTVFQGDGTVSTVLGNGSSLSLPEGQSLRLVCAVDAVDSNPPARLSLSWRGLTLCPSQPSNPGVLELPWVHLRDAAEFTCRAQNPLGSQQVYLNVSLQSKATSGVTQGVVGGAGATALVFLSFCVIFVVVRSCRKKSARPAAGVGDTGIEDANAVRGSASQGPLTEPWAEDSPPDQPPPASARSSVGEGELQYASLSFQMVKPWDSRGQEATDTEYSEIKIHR

Consider `O=C(CCN1CCCC1=O)NCc1cccnc1Oc1ccccc1`, for which the Percent Effect is -6.95% in [1]; -8.22% in assay [2]; 0.461% in assay [3]; 2.58% in assay [4]; 0.595% in the assay on Trypanosoma cruzi; -1.2% in assay [5]. Further, the Percent Effect in [6] is 4.88%; in the assay filed under Homo sapiens it was -2.67%; in assay [7] it was 1.04%; in assay [8], 6.17%; in assay [9], -1.4%.
As to `CCn1cnnc1C1CCN(C(=O)COc2ccccc2)CC1`, the Percent Effect in assay [1] is -7.35%; in assay [2] it was 13%; in assay [3], -3.46%; in assay [4], -2.33%; in the assay with Trypanosoma cruzi it was 4.6%; in [5], -0.21%. The Percent Effect is 5.74% in assay [6]; 7.87% in the assay listed under Homo sapiens; 4.76% in [7]; 11.8% in assay [8]; -22.2% in assay [9].
Consider `O=C(C1=CCCC1)N1C[C@@H]2COC[C@]2(COc2cccnc2)C1`, for which the Percent Effect in [1] was -2.49%; in assay [2], 2.7%; in assay [3] it was 7.33%; in assay [4], 5.37%; with Trypanosoma cruzi, -1.27%; in assay [5], 5.41%. In addition, the Percent Effect in the assay with N/A is 7.45% and 8.06%; in the assay listed under Homo sapiens, 0.513%; in assay [7], 0%; in assay [8] it was -2.56%; in assay [9] it was 4.29%.
For `CC(=O)c1cc(CN2C[C@H]3CC[C@@H]2CN(S(=O)(=O)N(C)C)C3)cs1`, the Percent Effect in [1] is -5.56%; in assay [2], 15.3%; in [3], -10.7%; in assay [4] it was 36%; with Trypanosoma cruzi, 7.68%; in [5], 6.18%. Further, the Percent Effect in [6] is 5.96%; in the assay listed under Homo sapiens, 4.65%; in assay [7] it was 7.37%; in assay [8], 10.3%; in [9] it was -3.04%.
With `NCc1cnn(-c2ccccc2C(=O)NCc2ccncc2)c1`, the Percent Effect is -3.81% in [1]; 6.76% in assay [2]; 13.5% in assay [3]; -2.83% in assay [4]; -2.96% in the assay on Trypanosoma cruzi; -0.232% in assay [5]. The Percent Effect was 6.08% in assay [6]; 6.53% in the assay listed under Homo sapiens; 3.23% in assay [7]; 11.7% in assay [8]; -5.06% in assay [9].
As for `Cc1cnn(CCNCc2nc(COc3ccc(F)cc3)no2)c1`, the Percent Effect is -2.17% in assay [1]; 2.63% in assay [2]; 1.92% in [3]; 0.726% in assay [4]; 0.94% with Trypanosoma cruzi; 1.92% in assay [5]. Also, the Percent Effect in assay [6] is 12.7%; in the assay filed under Homo sapiens, 11.9%; in assay [7], 4.41%; in assay [8], -29.3%; in [9] it was -8.97%.
In the case of `Cc1nc(CN2CCCN(CC(=O)Nc3cccnc3)CC2)no1`, the Percent Effect in assay [1] was -3.59%; in [2], 18.2%; in assay [3] it was 4.53%; in assay [4], -8.79%; in the assay on Trypanosoma cruzi it was -0.294%; in assay [5], 4.84%. Further, the Percent Effect in the assay with N/A was 15.2% and 14.2%; in the assay filed under Homo sapiens, 23.7%; in [7] it was 5.71%; in assay [8], 9.41%; in [9], -14%.
For the compound `CCS(=O)(=O)Nc1ccn(Cc2cccc(Cl)c2)n1`, the Percent Effect in [1] is -6.93%; in assay [2], 0%; in assay [3], 0.628%; in assay [4], 6.52%; in the assay with Trypanosoma cruzi, 2.85%; in assay [5] it was 1.38%. The Percent Effect in [6] was found to be 9.48%; in the assay listed under Homo sapiens it was 13.7%; in assay [7], 6.45%; in assay [8] it was 13.6%; in [9], 120%.
On to `COCCC(=O)Nc1ccnc(Oc2ccccc2)c1`, for which the Percent Effect in [1] is 2.99%; in assay [2], -5.26%; in [3], 0.138%; in assay [4], -14%; in the assay with Trypanosoma cruzi, -6.91%; in [5], 7.1%. The Percent Effect in assay [6] was 15.4%; in the assay filed under Homo sapiens it was 19.5%; in assay [7], 1.06%; in [8] it was 7.79%; in assay [9] it was -6.2%.
As for `COc1ccccc1CNC(=O)N1CCCC(NS(C)(=O)=O)C1` (stereo unspecified), the Percent Effect is -6.57% in assay [1]; -15.6% in [2]; -5.52% in assay [3]; -17.1% in assay [4]; -3.82% in the assay on Trypanosoma cruzi; -2.74% in [5]. In addition, the Percent Effect in assay [6] is 12.8%; in the assay listed under Homo sapiens, 24%; in [7], -25.7%; in assay [8], 7.06%; in assay [9], -22.9%.
For the compound `CNC(=O)c1cc2c(nc1NCC1CC1)CCN(S(=O)(=O)C1CC1)CC2`, the Percent Effect in [1] was -0.616%; in assay [2], 18.2%; in assay [3] it was 3.29%; in assay [4], -14.9%; in the assay with Trypanosoma cruzi, -2.86%; in [5], 8.39%. In addition, the Percent Effect in assay [6] is 9.75%; in the assay filed under Homo sapiens, 33.1%; in assay [7] it was -1.06%; in [8], 11.5%; in assay [9], -8.62%.
